Source: PubChem BioAssay
FMDV inh: High Throughput Screening for Foot and Mouth Disease Virus Antivirals | 410,000 compounds, 1.2% hits | FMDV antiviral cell-based qHTS | Potency, µM (highest dose often 57.9 µM), inactives show top-dose activity change, negative = inhibition, hits mostly inhibitors; calls by dose curve; tested in HEK293T cells; also: read-out not given here; potency is read from the fitted curve at half-maximal effect; nearly all actives have a fitted effect of over 45% in size
Marburg entry inh: qHTS for inhibitors of binding or entry into cells for Marburg Virus; Marburg virus pseudotyped entry inhibition, cell reporter; Potency, µM (top dose mostly 37.8 µM), for inactives: at the top dose activity change, negative = inhibition, hits mostly inhibitors; 300,000 compounds, 1.8% hits; AID 540276, 2011; calls by dose curve; tested in HEK293 cells; also: potency is read from the fitted curve at half-maximal effect
HCMV antiviral: qHTS Assay for inhibitors of the human cytomegalovirus (HCMV) | 410,000 compounds, 4.5% hits | HFF cells, HCMV-luciferase reporter, 72 h; stronger effect = lower value | activity change, negative = inhibition, % at 57.5 µM | AID 1259415, 2018; in the data active = activity change below about -60%; inconclusive = no clear call, values can overlap the other calls; inactive = above about -39%
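Human foreskin fibroblasts infected with luciferase-reporter HCMV at MOI 1 PFU/cell, compounds at two doses. Luciferase measured 72 h post infection; normalized to buffer-only basal and Salinomycin (10uM) controls.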
Vaccinia Venus: qHTS for Stage-Specific Inhibitors of Vaccinia Orthopoxvirus: Venus Reporter Primary qHTS | Vaccinia virus Venus reporter expression, fluorescence | Potency, µM (top dose mostly 36.5 µM), without a hit: top-dose activity change, negative = inhibition, usual class: inhibitors | 330,000 compounds, 0.46% hits | AID 720580, 2013; calls by dose curve; tested in A549 cells; also: potency is read from the fitted curve at half-maximal effect; nearly all actives have a fitted effect of over 30% in size
Vaccinia mCherry: qHTS for Stage-Specific Inhibitors of Vaccinia Orthopoxvirus: mCherry Reporter Primary qHTS | Vaccinia virus mCherry reporter infection, fluorescence | Potency, µM (top dose mostly 36.5 µM), for the others: top-dose activity change, negative = inhibition, most hits filed as inhibitors | 310,000 compounds, 0.63% hits; calls by dose curve; tested in A549 cells; also: potency is read from the fitted curve at half-maximal effect; nearly all actives have a fitted effect of over 35% in size
LASV entry inh: qHTS for Inhibitors of binding or entry into cells for Lassa Virus; Potency, µM (top dose mostly 37.9 µM), without a hit: at the highest dose activity change, negative = inhibition, actives largely listed as inhibitors; AID 540256, 2011; 300,000 compounds, 1.2% hits; Lassa virus pseudotype entry inhibition, cell reporter; calls by dose curve; tested in HEK293 cells; also: potency is read from the fitted curve at half-maximal effect; nearly all actives have a fitted effect of over 50% in size
Starred values were filed as active, the others as inactive; [ ] = remark or other dose. Compounds with a hit are over-represented: about 6.5% of the library has one in this group of screens. % is scaled to controls: 0 for no effect and ±100 for the full control effect.

Results for COCCNC(=O)C1(C)CCN(C(=O)c2cc(-c3cccs3)oc2C)C1 (configuration not stated) ?
HCMV antiviral: -21

Results for O=C(c1ccc(Cn2cnnn2)cc1)N1CCOc2ccc(C(O)C3CCCCC3)cc2C1 (configuration not stated) ?
FMDV inh: -25%; Vaccinia Venus: -8%; Vaccinia mCherry: -18%

What do the screens show for `O=C(NCc1nnc(SCc2ccc(F)cc2)n1-c1ccc(F)cc1)C12CC3CC(CC(C3)C1)C2`?
FMDV inh: -24%; Marburg entry inh: 8.9µM*; HCMV antiviral: 17; Vaccinia Venus: inconclusive; Vaccinia mCherry: inconclusive; LASV entry inh: inconclusive

What do the screens show for `Cc1cccc(N2CCN(C(=O)c3cn(CC(C)C)c(=O)c4c3c3ccccc3n4C)CC2)c1C`?
FMDV inh: -14%; Marburg entry inh: 7%[46.1 µM]; HCMV antiviral: 8; Vaccinia Venus: inconclusive; Vaccinia mCherry: inconclusive; LASV entry inh: 4%[46.1 µM]

Results for O=C(/C(=C/O)N=Nc1ccc(Cl)cc1)c1ccncc1 ?
FMDV inh: 32µM*; Marburg entry inh: inconclusive; HCMV antiviral: -6; Vaccinia Venus: inconclusive; LASV entry inh: inconclusive

What do the screens show for `CCN1C(=O)NC(c2cccc(C(F)(F)F)c2)C(C(C)=O)=C1C` (configuration not stated)?
Marburg entry inh: 12%[14.2 µM]; LASV entry inh: inconclusive

What do the screens show for `O=S(=O)(c1cccc(-c2csc(-c3cccnc3)n2)c1)N1CCOCC1`?
FMDV inh: -9%; Marburg entry inh: -11%[46.1 µM]; HCMV antiviral: inconclusive; Vaccinia Venus: -10%; Vaccinia mCherry: -12%; LASV entry inh: -23%

How did O=C(Nc1ccc(-c2nc3cccnc3s2)cc1)C1CCCO1 (configuration not stated) do in these assays?
FMDV inh: -38%; Marburg entry inh: 2.6µM*; HCMV antiviral: -38; Vaccinia Venus: -3%; Vaccinia mCherry: inactive; LASV entry inh: inconclusive

How did CCOC(=O)c1cc(C#N)c(N2CCNCC2)nc1C(F)(F)F do in these assays?
FMDV inh: -2%; Marburg entry inh: 13%[46.1 µM]; HCMV antiviral: -24; Vaccinia Venus: 0%; Vaccinia mCherry: 6%; LASV entry inh: 13%[46.1 µM]

How did O=C(Nc1ccn2ccnc2n1)c1ccccc1C(F)(F)F do in these assays?
HCMV antiviral: -13

What do the screens show for `Clc1ccc(-c2noc3ncnc(NCCc4ccccc4)c23)cc1`?
FMDV inh: -9%; HCMV antiviral: inconclusive; Vaccinia Venus: 2%; Vaccinia mCherry: -1%; LASV entry inh: 4µM*

Results for Cc1ccc(NC(=O)CCCn2c(=O)c3cccn3c3cccnc32)cc1C ?
FMDV inh: -13%; HCMV antiviral: inconclusive; Vaccinia Venus: -13%; Vaccinia mCherry: -21%; LASV entry inh: -2%[46.1 µM]

How did CCOC(=O)c1c(-c2ccccc2)csc1NC(=O)CCN1C(=O)c2ccccc2C1=O do in these assays?
FMDV inh: 1%; Marburg entry inh: -1%; HCMV antiviral: 23; Vaccinia Venus: -10%; Vaccinia mCherry: -6%; LASV entry inh: 10%

Results for COc1ccccc1NC(=O)Nc1ccc(Cl)c(S(=O)(=O)Nc2ccccc2OC)c1 ?
FMDV inh: 4%; Marburg entry inh: inconclusive; HCMV antiviral: 4; Vaccinia Venus: -7%; Vaccinia mCherry: -8%; LASV entry inh: inconclusive

What do the screens show for `O=C(c1ccc(NS(=O)(=O)c2cccc(F)c2)cc1)N1CCCCC1`?
FMDV inh: -8%; HCMV antiviral: -73*

What do the screens show for `CCOC(=O)Nc1cc(C(=O)OCC)c(C)nc1C`?
FMDV inh: -20%; Marburg entry inh: 4%; HCMV antiviral: -21; Vaccinia Venus: -4%; Vaccinia mCherry: inactive; LASV entry inh: -11%

Results for CNc1cc(C)nc(-n2nc(C)cc2C)n1 ?
FMDV inh: 19%; Marburg entry inh: 0%; HCMV antiviral: inconclusive; Vaccinia Venus: -5%; LASV entry inh: 2%

Results for O=c1cc(-c2ccccc2Cl)oc2c(NS(=O)(=O)c3cc(Cl)cc(Cl)c3O)ccc(O)c12 ?
FMDV inh: inconclusive; Marburg entry inh: -2%; Vaccinia Venus: 13µM*; Vaccinia mCherry: inconclusive; LASV entry inh: -5%

Results for O=C(NNc1nc2ccccc2s1)Nc1ccc(F)cc1 ?
FMDV inh: 43%; HCMV antiviral: 0

What do the screens show for `CC1CCCC(NCC(O)COC(c2ccc(F)cc2)c2ccc(F)cc2)C1C` (configuration not stated)?
FMDV inh: inconclusive; Marburg entry inh: inconclusive; HCMV antiviral: -97*; Vaccinia Venus: inconclusive; Vaccinia mCherry: inconclusive; LASV entry inh: inconclusive

Results for Cc1c(C(C)NC(=O)c2cc(COc3cccc4cnccc34)on2)cnn1C (configuration not stated) ?
FMDV inh: inconclusive; HCMV antiviral: -86*

Results for CCOc1ccc(CNC(=O)c2sc3ncnc(N(C)C4CCCCC4)c3c2C)cc1 ?
FMDV inh: 0%; HCMV antiviral: -18; Vaccinia Venus: -11%; Vaccinia mCherry: -9%; LASV entry inh: 8%[46.1 µM]

What do the screens show for `Cc1cc(/C=N/n2cnnc2)c(C)n1-c1ccc(OCc2ccc(Cl)cc2Cl)cc1`?
FMDV inh: -46%; Marburg entry inh: 8.9µM*; Vaccinia Venus: inconclusive; LASV entry inh: 7.1µM*

How did Cc1ccc(NC(=O)N2CC=C(c3c[nH]c4ccccc34)CC2)cc1Cl do in these assays?
FMDV inh: -6%; HCMV antiviral: -66*; Vaccinia Venus: -14%; Vaccinia mCherry: -22%; LASV entry inh: inconclusive

Results for CCOC(=O)c1c(-c2ccc(OC)cc2)oc2ccc(OC(=O)N(C)C)cc12 ?
FMDV inh: inconclusive; Marburg entry inh: 18µM*; HCMV antiviral: -21; LASV entry inh: inconclusive

How did Fc1cccc(Cl)c1CNCCSc1nnnn1-c1ccccc1 do in these assays?
FMDV inh: 18%; Marburg entry inh: -8%[46.1 µM]; HCMV antiviral: -2; Vaccinia Venus: -10%; Vaccinia mCherry: -3%; LASV entry inh: 21%[46.1 µM]

How did CCN(CC)c1ccc(/C=C2\C=Cc3ccccc32)cc1 do in these assays?
Vaccinia Venus: -4%; Vaccinia mCherry: -4%
